Sampled rows, rich in hits. Any-hit rate of the full collection: about 4.1%.
MEKK2 mut-MEK5: signal of MEK5 binding to mutant human MEKK2 PB1 domain; percent response, % at 10 µM; bead flow cytometry, Alexa488-MEK5 binding to MEKK2 mutant; 290,000 compounds, 0.35% hits; in the data active = percent response above about 24%, passing the limit was not always enough
MEKK2wt PB1 HTS: raises or lowers MEK5 binding to wildtype human MEKK2 PB1 domain; Q9Y2U5; bead flow cytometry, Alexa488-MEK5 binding to MEKK2 WT; actives lie on both sides; binding response (% of control), % at 10 µM; 290,000 compounds, 1.1% hits; in the data active = binding response below about 67% or above about 130%
Mot1-301 SUMO: blocks SUMOylation pathway, rescuing yeast Mot1-301 growth; S. cerevisiae Mot1-301 growth rescue, ATP luminescence, 38.5C; percent above DMSO median, 100 means doubled; growth rescue, % at 18.8 µM; 320,000 compounds, 1% hits;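 active = every valid replicate shows activation above 250% relative to neutral control wells; inactive = the rest, any valid replicate at or below 250%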
CHT block: inhibitors of human choline transporter CHT; AID 488975; 310,000 compounds, 0.86% hits; CHT-expressing cells, membrane potential dye, choline response; hits give low values; B-score at 10 µM; Q9GZV3;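 active = B-score over 3 SD under the library average, and starting fluorescence ratio not unusually high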;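 note: choline stimulus applied at its EC90 after an EC20 pre-addition; B-score computed on integrated fluorescence ratio after choline addition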
Target sequence (Q9GZV3 whole entry, looked up): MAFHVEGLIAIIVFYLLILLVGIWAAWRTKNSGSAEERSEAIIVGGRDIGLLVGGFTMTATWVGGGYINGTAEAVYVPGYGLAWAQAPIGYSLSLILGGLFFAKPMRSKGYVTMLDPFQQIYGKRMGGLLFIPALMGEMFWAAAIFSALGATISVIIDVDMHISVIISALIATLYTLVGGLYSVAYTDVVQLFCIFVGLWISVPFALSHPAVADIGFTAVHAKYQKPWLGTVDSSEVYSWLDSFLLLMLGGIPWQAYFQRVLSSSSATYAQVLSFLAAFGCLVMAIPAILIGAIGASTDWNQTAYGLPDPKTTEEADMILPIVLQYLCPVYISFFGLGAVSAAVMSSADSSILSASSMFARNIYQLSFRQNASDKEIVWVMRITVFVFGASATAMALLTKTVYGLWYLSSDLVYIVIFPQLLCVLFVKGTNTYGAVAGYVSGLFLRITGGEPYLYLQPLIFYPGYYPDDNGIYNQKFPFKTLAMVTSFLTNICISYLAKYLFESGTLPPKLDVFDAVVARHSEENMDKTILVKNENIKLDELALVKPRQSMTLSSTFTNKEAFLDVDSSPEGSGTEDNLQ
MEKK3 PB1 HTS: raises or lowers MEK5 binding to the human MEKK3 PB1 domain | Q99759 | bead-based flow cytometry, Alexa488-MEK5 binding to MEKK3; actives lie on both sides; 0 = blocked by unlabeled MEK5, 100 = vehicle | binding response (% of control), % at 10 µM | 290,000 compounds, 1.4% hits;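 active = binding response more than 3 SD above or below the average of its plate-row segment, actives on both sides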;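 note: Alexa488 bead fluorescence after subtracting the streptavidin-only scavenger bead signal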
CHT allo act: allosterically activates the human high affinity choline transporter | Q9GZV3 | CHT-expressing cells, membrane potential dye, choline EC20; hits give high values; LV-AA mutant CHT in HEK293 cells | B-score at 10 µM | 310,000 compounds, 0.49% hits;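 active = initial fluorescence not abnormally high and integrated response B-score, plate-corrected, over 3 SD above library mean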
MEKK2wt confirm: raises or lowers MEK5 binding to wildtype human MEKK2, retest; shares compounds with MEKK3 PB1 HTS; bead flow cytometry, Alexa488-MEK5 binding to MEKK2 WT; actives lie on both sides; binding response (% of control), % at 10 µM; 5,900 compounds, 2.4% hits; AID 1892; in the data active = binding response below about 16% or above about 210%; inactive = in between
MEKK2mut-MEK5: signal of MEK5 binding to mutant human MEKK2, retest; bead flow cytometry, Alexa488-MEK5 binding to MEKK2 mutant; percent response, % at 10 µM; 5,900 compounds, 2% hits; shares compounds with MEKK3 PB1 HTS; in the data active = percent response mostly above about 71%, no sharp cut-off; inactive = mostly below about 38%;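 note: higher means compound restores mutant binding toward wildtype level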
MEKK3 confirm: MEKK3-MEK5 PB1 inhibition, single concentration confirmation; shares compounds with MEKK3 PB1 HTS; bead flow cytometry, Alexa488-MEK5 binding to MEKK3; hits give low values; binding response (% of control), % at 10 µM; 5,900 compounds, 1.8% hits; AID 1894;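 active = binding response below 72% of control, or above a set upper limit, though filed actives all read lower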;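 note: lower values mean stronger disruption of MEK5 binding to MEKK3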
Mot1 SUMO dose: SUMO pathway inhibitors in yeast Mot1-301 growth; 2,300 tested, under 10 active; S. cerevisiae Mot1-301 galactose growth, ATP luminescence, 24 h; -100 = growth of slx-deleted rescue strain; shares compounds with Mot1-301 SUMO; growth activity, percent, % at 42 µM; AID 493004;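 active = Signal drops as the depositor expects, and the fitted half-maximal dose is no more than ten times the top valid tested dose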;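 note: more negative values mean stronger growth rescue toward the control strain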
CHT block conf: human CHT inhibition, confirmatory screen | CHT-expressing cells, choline membrane potential dye; LV-to-AA substituted CHT, HEK293 cells | 2,400 compounds, 70% hits | shares compounds with CHT block | CHT activity remaining % of control (hits give low values), % at 10 µM | AID 493221;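 active = choline transporter activity left, mean of duplicates at 10 µM, below buffer-only control mean minus 3 SD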;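 note: depolarization triggered by choline at its EC90 following an EC20 pre-addition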
HEK293 MPD ctr: activity in parental HEK293 cells lacking CHT; membrane potential ratio readout (active if shifted either direction beyond buffer ±3SD; no single direction) at 10 µM; 2,400 compounds, 4% hits; AID 493222; shares compounds with CHT block; membrane potential dye, choline response; active = decrease or increase beyond buffer ±3SD;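 note: parental cells lack the transporter so any hit is non-specific; ratio is peak minus trough fluorescence over baseline after EC90 choline challenge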
A number is an active result; n = inactive; x = not tested or not shown; ! = repeats disagree; [ ] = another dose, or the depositor's remark.

SMILES	MEKK2 mut-MEK5	MEKK2wt PB1 HTS	Mot1-301 SUMO	CHT block	MEKK3 PB1 HTS	CHT allo act	MEKK2wt confirm	MEKK2mut-MEK5	MEKK3 confirm	CHT block conf	HEK293 MPD ctr	others
CC(C)c1ccc(NC(=O)COc2nnc(-c3cccs3)c(-c3cccs3)n2)cc1	n	n	810	n	143	n	n	n	n	x	x	Mot1 SUMO dose=n
O=C(COC(=O)c1cc(S(=O)(=O)N2CCOCC2)ccc1O)NCCc1ccccc1	n	n	n	n	n	n	x	x	x	x	x
O=C(NNC1=C(C(=O)C(F)(F)F)CCC1)c1ccc(Br)cc1	25	n	n	-7.5	125	n	n	n	n	43%	n
O=C(C[n+]1ccccc1)Nc1ccccc1Br	n	n	n	n	n	n	x	x	x	x	x
Cc1cccc(C2c3[nH]c4ccccc4c3CCN2C(=O)c2ccc(=O)[nH]c2)n1 (stereo not drawn)	n	n	n	n	n	n	x	x	x	x	x
CC1=CS(=O)(=O)CC1Sc1ncn[nH]1 (stereo not drawn)	n	n	557	n	64[inhibitor]	n	n	n	n	x	x	Mot1 SUMO dose=n
CC(C)(C)CC(C)(C)c1ccc(OCC(=O)N/N=C/c2ccc(S(=O)(=O)O)o2)cc1	n	n	n	n	n	n	x	x	x	x	x
CCOc1ccc(C(=O)NNC2CC(=O)N(CCc3ccccc3)C2=O)cc1OC (stereo not drawn)	n	0.0[inhibitor]	737	n	0.0[inhibitor]	n	n	n	n	x	x	Mot1 SUMO dose=n
O=C(Nc1ccccc1N1CCOCC1)c1ccc(Cl)c(S(=O)(=O)N2CCCC2)c1	x	x	n	x	x	x	x	x	x	x	x
Cc1noc(/C=C/c2cccs2)c1S(=O)(=O)N1CCC(C(=O)NCCCN2CCCC(C)C2)CC1 (stereo not drawn)	n	152	n	n	n	n	n	n	n	n	n
O=C(N/N=C/c1ccc[nH]1)c1ccc(Cl)cc1	n	n	n	n	n	n	x	x	x	x	x
CN[C@H]1CC[C@@H](c2ccc(Cl)c(Cl)c2)c2ccccc21	n	176!	x	-6.8!	n	n	n	n	n	n	n
CCn1c(SCC(=O)N=Nc2c(O)[nH]c3ccccc23)nc2ccccc21	n	n	n	-7	145	n	n	n	n	54%	n
CN(CCOc1ccc(-c2ccn(S(=O)(=O)c3cccc4ccccc34)n2)cc1)c1ccccn1	n	2.0[inhibitor]	643	n	1.0[inhibitor]	n	n	n	n	x	x	Mot1 SUMO dose=n
CCCCCc1cc(=O)oc2c(C(CCN(CC)CC)c3cc(OC)c(OC)c(OC)c3)c(OC)cc(OC)c12 (stereo not drawn)	34	218	n	-5.8	n	n	n	n	n	51%	n
Cc1ccc(NC(=O)CNC(=O)c2ccc(Br)o2)nc1	x	x	n	n	x	n	x	x	x	x	x
O=[N+]([O-])c1cccc(-c2nc3ccc([N+](=O)[O-])cc3[nH]2)c1	n	n	359	n	128	n	n	n	n	x	x	Mot1 SUMO dose=n
CCOC(=O)c1c(C)n(C)c2cc(-c3ccc(C)cc3)c(O)cc12	n	n	645	n	131	n	n	n	n	x	x	Mot1 SUMO dose=n
O=C(CCC(=O)N(CC(=O)NC1CCCCC1)Cc1cccs1)Nc1nccs1	n	n	n	n	n	n	x	x	x	x	x
CCN(CC)CCCN(C(=O)c1ccc(OC)cc1)c1nc(-c2ccc(OC)cc2)cs1	n	165	n	-5.4	n	n	n	n	n	44%	n
Cc1nn(CC2CC2)c(=O)n1-c1cccc(Cl)c1	n	n	n	-5.8	154	n	n	n	n	n	n
Cc1nn2c(-n3ccnc3)c3c(nc2c1-c1ccccc1)CCC3	n	n	n	n	n	n	x	x	x	x	x
S=c1[nH]nc(C2CCCCC2)n1/N=C/c1cccc(Cl)c1Cl	n	n	n	n	n	n	x	x	x	x	x
Cc1ccc2nc(N3CC(C)OC(C)C3)nc(-c3ccccc3)c2c1 (stereo not drawn)	n	n	n	n	n	n	x	x	x	x	x
CC1(C)CC(=O)C2=C(C1)Oc1ncn(CCCO)c(=N)c1C2c1ccccc1 (stereo not drawn)	n	n	n	n	n	n	x	x	x	x	x
SMILES	MEKK2 mut-MEK5	MEKK2wt PB1 HTS	Mot1-301 SUMO	CHT block	MEKK3 PB1 HTS	CHT allo act	MEKK2wt confirm	MEKK2mut-MEK5	MEKK3 confirm	CHT block conf	HEK293 MPD ctr	others
FC(F)(F)Oc1ccccc1-c1nnc(-c2cccc(C(F)(F)F)c2)o1	n	n	n	n	n	n	x	x	x	x	x
O=C(C[n+]1cc(Br)cc2ccccc21)c1ccccc1	n	66[inhibitor]	n	-6.4	n	n	n	n	70	56%	2.4
C#CCOC(=O)c1cc(Cl)c(=O)n(Cc2ccc(Cl)cc2Cl)c1	n	n	n	n	n	n	x	x	x	x	x
O=C(/C=C/c1cccc([N+](=O)[O-])c1)NCCSCc1ccc(Cl)cc1Cl	n	n	368	n	130	n	n	n	n	x	x	Mot1 SUMO dose=n
Cc1ccccc1N=C/C=C1\N(C)c2ccccc2C1(C)C	n	n	n	n	n	n	x	x	x	x	x
CC(NC(=O)C12CC3CC(CC(C3)C1)C2)C(=O)N/N=C/C1=C(N2CCOCC2)C(=C\c2ccccc2)/CC1 (stereo not drawn)	n	n	n	n	n	n	x	x	x	x	x
N=C1CCCN1CC(=O)c1ccc(Cl)cc1	n	n	n	-10	131	n	n	n	n	9.8%	n
Cc1cc(OCc2cc(C(=O)NCCN3CCCCC3CO)no2)cc(C)c1Cl (stereo not drawn)	n	136	n	-5.4	n	n	n	n	n	49%	n
COc1cc(OC)c2c(-c3ccccc3)cc(=O)oc2c1C(CCN1CCCC1)c1ccc2c(c1)OCO2 (stereo not drawn)	n	175	n	-6.5	128	n	n	n	n	50%	n
COc1ccc(C(=O)N[C@H](C(=O)NCc2cccs2)C(C)C)cc1	n	n	n	n	n	n	x	x	x	x	x
O=C(CSc1ccc2nnc(-c3cccc(F)c3)n2n1)NCC1CCCO1 (stereo not drawn)	n	n	x	n	n	n	x	x	x	x	x

Screening results from PubChem.
